In PubChem BioAssay (NCATS) one finds outcome, max response and Potency data, which are given here for 20 molecules.

SMILES strings stand for the structures. Inconclusive results are not listed. Unmarked numbers belong to inactive results. Active and inactive are the calls of the source. Calls come from the whole dose curve; as a rule, active = well fitted inhibition curve with a large enough effect; inconclusive = small, poorly fitted or top-dose-only effect; inactive = flat fitted curve, though single readings scatter.

One assay has as its system CRL-7250. Kind of assay: Cytotoxic Profiling of Annotated Libraries Using Quantitative High-Throughput Screening (AID 1296008). For max response: % is set by controls: 0 for no effect and ±100 for the full control effect. Note: potency is the fitted concentration of half-maximal effect. To be noted: Five cell lines viability, CellTiter-Glo ATP luminescence, 48-72 h; max response: hits give low values. In short, it runs like this: (§1)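 Cells exposed to compounds for 48 or 72 hr at 37 degrees Celsius. Viability read as ATP-coupled luminescence with CellTiter-Glo after 10 min at room temperature.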
On the technique in general: Cellular ATP, detected with luciferase, serves as a proxy for viable cell number.

Assay [1] relates to HaCat. Described as above. The note with it: Five cell lines viability, CellTiter-Glo ATP luminescence, 48-72 h; max response: hits give low values. The essentials: as §1
The next assay relates to KB-3-1. Described as above. The note with it: Five cell lines viability, CellTiter-Glo ATP luminescence, 48-72 h; max response: hits give low values. In short, it runs like this:
as §1

A further assay concerns NIH3T3. Described as above. To be noted: Five cell lines viability, CellTiter-Glo ATP luminescence, 48-72 h; max response: hits give low values. The essentials: as §1
Assay [2] has as its system HACAT. Kind of assay: qHTS assay to identify novel small-molecules to repurpose for Merkel cell carcinoma treatment (AID 1296009). To be noted: MCC and control cell lines, CellTiter-Glo viability, 72 h; at 44.8 µM (top of the series) unless noted. In short, it runs like this:
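Cells were incubated with compound for 72 hr at 37 degree celsius before CellTiter-Glo addition. Luminescence was normalized with no-cell wells as full cytotoxicity and DMSO as baseline.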
A general note: Quantitative high-throughput screening tests each substance at several concentrations.

The subject of a further assay is P93_24. The experiment in a line: qHTS profiling for inhibitors of Plasmodium falciparum proliferation (AID 504749). Note: potency is the fitted concentration of half-maximal effect. The note with it: P. falciparum in erythrocytes, SYBR Green DNA, 72 h; series mostly up to 28.7 µM. The essentials: (§2)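 Readout was DNA-dye fluorescence from lysed cultures, ex 485/em 535 nm. Parasitized red cells had grown 72 h with compound; data scaled between 0.29 uM artemisinin and DMSO wells and corrected using vehicle-only plates.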

The subject of the next assay is P94_40. The assay is described as above. The note with it: P. falciparum in erythrocytes, SYBR Green DNA, 72 h. In short, it runs like this: as §2
Another assay concerns PAD. Described as above. The note with it: P. falciparum in erythrocytes, SYBR Green DNA, 72 h; series mostly up to 28.7 µM. The essentials:
as §2

The next assay has as its system PC49. The description is as above. The note with it: P. falciparum in erythrocytes, SYBR Green DNA, 72 h; series mostly up to 28.7 µM. The essentials: as §2
Another assay concerns TAB165. The assay is described as above. The note with it: P. falciparum in erythrocytes, SYBR Green DNA, 72 h; series mostly up to 28.7 µM. In short, it runs like this:
as §2

Another assay relates to W2. The description is as above. To be noted: P. falciparum in erythrocytes, SYBR Green DNA, 72 h; series mostly up to 28.7 µM. In short, it runs like this: as §2
Note: nearly all actives have a fitted effect of over 60% in size.

On to `Cc1nc(C(=O)N2CCC[C@H]2Cc2nnc(-c3ccccc3)o2)c(-c2ccccc2F)s1`, for which the result in the assay with CRL-7250, in the assay with HaCat [1], with KB-3-1 and with HACAT [2] was inactive. Besides, in the assay with NIH3T3, the max response was 4.09%.
Regarding `CC[C@H](C)/C=C(C)/C=C/C1=CC2=C(Cl)C(=O)[C@](C)(O)[C@H](OC(C)=O)[C@H]2CO1`, the figures for the max response in the assay with CRL-7250 and in the assay on KB-3-1 were -9.34% and -1.44%, respectively. In addition, the molecule was called inactive with HaCat [1], in the assay with NIH3T3 and in the assay with HACAT [2].
Regarding `COc1cc(/C=C2\CC[C@H]3COC[C@@H](c4cc(F)c(F)c(F)c4)N3C2=O)ccc1-n1cnc(C)c1`, in the assay with CRL-7250, the max response was 3.12%. In addition, the result with HaCat [1], with KB-3-1, in the assay with NIH3T3 and in the assay on HACAT [2] was inactive.
In the case of `CCN(CC)C(=O)C(c1ccccc1)N1CCN(c2ccc(NC(=O)c3ccccc3-c3cccnc3)cc2F)CC1` (stereo not drawn), the max response in the assay with CRL-7250 was -1.45%. For the same molecule, the molecule was classed as inactive in the assay on HaCat [1], with KB-3-1, with NIH3T3 and in the assay on HACAT [2].
`N[C@@H]1c2cccnc2[C@H](OC(=O)N2CCC(n3c(=O)[nH]c4ncccc43)CC2)CC[C@H]1c1cccc(F)c1F`: the max response was -0.901% in the assay with CRL-7250 and 4.19% in the assay with KB-3-1. Further, the result with HaCat [1], in the assay on NIH3T3 and in the assay with HACAT [2] was inactive.
With `O=C(Nc1ccn(Cc2ccc(O)cc2C(F)(F)F)n1)c1c(F)cccc1F`, the max response with CRL-7250 was -7.76%; with KB-3-1 it was -23.9%. The molecule was called inactive in the assay on HaCat [1], with NIH3T3 and with HACAT [2].
On to `O=C(O)C1=CO[C@@H](O[C@@H]2O[C@H](CO)[C@@H](O)[C@H](O)[C@H]2O)[C@@H]2C(CO)=CC[C@H]12`, for which the max response was -1.39% in the assay with CRL-7250, 6.01% with KB-3-1 and -3.54% in the assay on NIH3T3. For the same molecule, the molecule was called inactive with HaCat [1] and in the assay with HACAT [2].
With `CC(C)Nc1nc(Nc2ccccc2)nc(-c2ccccc2)n1`, the max response in the assay with CRL-7250 was -10.5%; with KB-3-1 it was -2.52%; in the assay on NIH3T3, -18.6%. Further, the molecule was classed as inactive with HaCat [1] and with HACAT [2].
For the molecule `C/C=C(\C)C(=O)OC1C[C@@]2(COC(C)=O)O[C@H]2/C=C\[C@@]2(C)O[C@@H]2[C@H]2OC(=O)C(COC(C)=O)=C12` (stereo partly drawn), the max response is -2.2% in the assay on CRL-7250, 7.77% in the assay with KB-3-1 and 3.22% in the assay on NIH3T3. Besides, in the assay on HaCat [1], the outcome was inactive. In addition, the outcome with HACAT [2] was “inactive [at 17.4 µM]”.
On to `C=C1C(=O)O[C@@H]2/C=C(\CO)CC/C=C(\CO)[C@H](OC(C)=O)C(OC(=O)C(C)CC)C12` (stereo partly drawn), for which the max response is -5.38% with CRL-7250 and -1.91% in the assay on NIH3T3. The result in the assay on HaCat [1] and in the assay with KB-3-1 was inactive. Further, in the assay with HACAT [2], the outcome was “inactive [at 17.4 µM]”.
With `CC(C)(O)c1ccc2c(c1)ncn2-c1cccc(-c2ccccc2C#N)c1`, the molecule was called inactive in the assay with CRL-7250, in the assay on HaCat [1], in the assay with NIH3T3 and in the assay on HACAT [2]. Further, in the assay with KB-3-1, the max response is -0.453%.
As to `CN1CCC(c2cn(C)c3ccc(OS(=O)(=O)c4c(F)cccc4F)cc23)CC1`, the molecule was called inactive in the assay on CRL-7250, in the assay with HaCat [1] and in the assay with HACAT [2]. In addition, the values for the max response in the assay on KB-3-1 and with NIH3T3 were -7.12% and 3.31%, respectively.
As for `O=C(Nc1cccnc1)c1cc(-c2ccnc(F)c2)ccc1OCc1ccccc1`, the max response is -1.07% in the assay on CRL-7250, 6.84% in the assay on KB-3-1 and 4.92% in the assay with NIH3T3. The molecule was classed as inactive with HaCat [1] and in the assay on HACAT [2].
For `CC(C)(F)CC(NC(c1ccc(-c2ccc(S(C)(=O)=O)cc2)cc1)C(F)(F)F)C(=O)NC1(C#N)CC1` (stereo not drawn), in the assay on CRL-7250, the max response is -1.34%. Besides, the outcome in the assay on HaCat [1], in the assay on KB-3-1, with NIH3T3 and in the assay on HACAT [2] was inactive.
On to `O=C(NCCCNc1nc(Nc2cccc(CN3CCOCC3)c2)ncc1C1CC1)C1CCC1`, for which the Potency is 5.8 µM (active) with CRL-7250, 20.6 µM (active) with KB-3-1 and 4.61 µM (active) in the assay on NIH3T3. In addition, the molecule was called inactive in the assay on HaCat [1] and with HACAT [2].
Turning to `Cc1cc(OCCCS(C)(=O)=O)cc(C)c1-c1cccc(COc2ccc(C3=CC(=O)NS3=O)cc2)c1` (stereo not drawn), the max response with CRL-7250 is 3.79%; in the assay on KB-3-1 it was 3.57%; in the assay with NIH3T3, -0.311%. Further, the call in the assay with HaCat [1] and in the assay with HACAT [2] was inactive.
With `CC1(C)C2CCC(CO[C@@H]3O[C@H](CO[C@@H]4OC[C@](O)(CO)[C@H]4O)[C@@H](O)[C@H](O)[C@H]3O)C1C2` (stereo partly drawn), the max response in the assay on CRL-7250 is 1.81%. For the same molecule, the molecule was classed as inactive with HaCat [1], in the assay with KB-3-1 and with NIH3T3. The outcome in the assay on HACAT [2] was “inactive [at 17.4 µM]”.
Take `COC1C(OC(=O)/C=C/C=C/C=C/C=C/C(=O)O)CCC2(CO2)C1C1(C)OC1CC=C(C)C` (stereo not drawn): the Potency is 0.0251 µM (active) in the assay with P93_24; 0.0251 µM (active) in the assay with P94_40; 1.41 µM (active) in the assay with PAD; 0.0316 µM (active) with TAB165; 0.0107 µM (active) in the assay with W2. Besides, the Potency result in the assay on PC49 was “inactive”.
Regarding `CNC(=O)c1cc(Oc2ccc(NC(=O)c3cccc(C(F)(F)F)c3)cc2)ccn1`, the results for the max response in the assay with CRL-7250, in the assay with HaCat [1] and in the assay on NIH3T3 were -16.9%, -5.26% and -24.9%, respectively.
For the molecule `O=C(Nc1ccc(N(Cc2ccsc2)C(=O)Cn2nnc3ccccc32)cc1)C1CC1`, the max response was -5.74% in the assay on CRL-7250 and 4.89% with NIH3T3. Besides, the result with HaCat [1] and in the assay on HACAT [2] was inactive.
